Experimental data from PubChem BioAssay (NCI).
About 79,000 compounds went through this panel and 15% of them were active in at least one assay; those are over-represented in the sample as a whole. Active and inactive are the calls of the source. Rule as the data show it: active = growth inhibition above about 70%; inactive = the rest.

What was measured:
[1] = NCI Yeast Anticancer Drug Screen. Data for the rad50 strain (AID 155);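 also: 0% = growth of vehicle-only cultures of the same strain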; conditions: S. cerevisiae rad50 strain growth inhibition; at 50.0 µM; hits give high values
How it was run: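 Inhibition values express reduced yeast growth in compound-treated cultures relative to vehicle-treated controls.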

[2] = NCI Yeast Anticancer Drug Screen. Data for the mec2-1 strain (AID 157); conditions: S. cerevisiae mec2-1 strain, at 50.0 µM, hits give high values
How it was run: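 Growth inhibition is read against vehicle-treated controls after compound exposure of the mec2-1 yeast strain, which is defective in DNA damage repair or cell cycle control.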

[3] = NCI Yeast Anticancer Drug Screen. Data for the sgs1 mgt1 strain (AID 161);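 also: 0% = growth of cultures given vehicle only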; conditions: S. cerevisiae sgs1 mgt1 strain, at 50.0 µM, hits give high values
How it was run: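 This yeast growth screen uses a strain with defined DNA-repair lesions; compound-treated growth is compared with vehicle-treated growth.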

[4] = NCI Yeast Anticancer Drug Screen. Data for the cln2 rad14 strain (AID 165);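 also: 0% = growth equal to vehicle treated cultures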; conditions: S. cerevisiae cln2 rad14 strain, at 50.0 µM, hits give high values
How it was run: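 Growth inhibition, relative to vehicle-treated controls, is the read-out. The test organism is a yeast strain with defined genetic alterations, cln2 rad14.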

[5] = NCI Yeast Anticancer Drug Screen. Data for the bub3 strain (AID 167); conditions: S. cerevisiae bub3 mutant strain, at 50.0 µM, hits give high values
How it was run: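 Steps: expose the mutant yeast strain to compound; grow alongside vehicle-treated cultures; measure growth; express inhibition against the vehicle cultures.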

[6] = NCI Yeast Anticancer Drug Screen. Data for the mlh1 rad18 strain (AID 175); conditions: S. cerevisiae mlh1 rad18 strain growth inhibition; at 50.0 µM; hits give high values
How it was run: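 Cells of a genetically altered yeast strain, deficient in DNA damage repair, were treated with compound. Their growth was then compared with that of vehicle-treated cultures to give inhibition.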

Measured: growth inhibition

O=C(O)Cc1ccccc1-c1ccccc1
inactive: [1] -22.2% | [2] -8.15% | [3] -19.2% | [4] 22.4% | [5] -6.2% | [6] -43.2%

Cc1cc2c3c(c1)CCCN3CCC2
inactive: [1] -12.1% | [2] -8.9% | [3] -9.85% | [4] -30.9% | [5] 3.1% | [6] 2.8%

CCOC(=O)C12CCCC1(O)N(NC(=O)OC(C)(C)C)C(C)=C2C(=O)OC (configuration not stated)
inactive: [1] -7.85% | [2] 15.1% | [3] -2.6% | [4] -43.2% | [5] 0.35% | [6] -7.5%

COC1=C(c2ccccc2)P(=O)(Cc2ccccc2)C2CCCC12 (configuration not stated)
inactive: [1] 4.95% | [2] 21.4% | [3] 35.9% | [4] 7.6% | [5] 21.4% | [6] -17.3%

Nc1nc2c(nc(Br)n2C2OC(CO)C(O)C2O)c(=O)[nH]1 (configuration not stated)
inactive: [1] -2.05% | [2] -1.6% | [3] 0.95% | [4] -8.4% | [5] 1.8% | [6] -9.65%

CCOC(=O)C1CC1c1ccccc1 (configuration not stated)
inactive: [1] 6.1% | [2] -7.9% | [3] -0.25% | [4] -8.65% | [5] -3.6% | [6] 8.5%

COc1ccc(/C(Cl)=C(\CN(C)C)c2ccc(OC)c(OC)c2)cc1OC
inactive: [1] 41.5% | [2] 18.6% | [3] 10.3% | [4] 27.9% | [5] -5.85% | [6] 24.1%

CCOC(=O)c1c(C(=O)Nc2ccccc2)c(-c2ccccc2)n(NC(=O)c2cccc(Cl)c2)c1C
inactive: [1] 18.1% | [2] 10.3% | [3] 3.9% | [4] 7.2% | [5] -4.85% | [6] 21.5%

[N-]=[N+]=Nc1ccnc2c(C(F)(F)F)cccc12
inactive: [1] -19.9% | [2] -18.1% | [3] -8% | [4] -60.2% | [5] -14.3% | [6] -2.45%

CCCCCn1cnc2cc(N3CCOCC3)c([N+](=O)[O-])cc2c1=O
inactive: [1] 4.9% | [2] 34.9% | [3] 5.75% | [4] 8.2% | [5] 18.2% | [6] 14.3%

COc1ccc(C(=O)N=Nc2ccccc2)cc1
inactive: [1] 0.05% | [2] 0.7% | [3] -6.85% | [4] -49.9% | [5] 3.35% | [6] -13.1%

COc1ccccc1OCC(O)CO (configuration not stated)
inactive: [1] -8.3% | [2] -22.9% | [3] -14.8% | [4] 7.7% | [5] -10.9% | [6] 10.5%

Cc1ccc(S(=O)c2ccccc2C(O)(C(F)(F)F)C(F)(F)F)cc1 (configuration not stated)
active: [1] 76.2% | [2] 75.8% | [3] 74.6% | [6] 75.7%
inactive: [4] 59.6% | [5] 52.1%

C1=C(c2ccccc2)CCCC1
inactive: [1] 17.1% | [2] 3.55% | [3] 4.2% | [4] 14.4% | [5] -9.4% | [6] 4.45%

CCCCCCCCCCCCCCCCS(=O)(=O)N/N=C/c1ccc2c(c1)OCO2
inactive: [1] 13.9% | [2] 3% | [3] 3.5% | [4] 4.05% | [5] -0.55% | [6] -3.25%

O=C1CCC(=O)N1CC1CC2CCC1C2 (configuration not stated)
inactive: [1] 40% | [2] 4.15% | [3] 22.2% | [4] 23.8% | [5] 4.4% | [6] 36%

Cc1cccc(Cl)c1N
inactive: [1] -5.55% | [2] -7.95% | [3] 6.9% | [4] 3.15% | [5] -2.4% | [6] -3.15%

CC1=CC(=O)c2ccc3c4ccccc4n(C)c3c2C1=O
inactive: [1] -16.7% | [2] -35.1% | [3] -13.9% | [4] 0.2% | [5] -2.9% | [6] -19.9%

O=C(Nc1ccccc1F)OCCCl
inactive: [1] 11.8% | [2] -23.6% | [3] 6.55% | [4] 1.45% | [5] 3.55% | [6] 4.4%

CCCCCCCCCCCCCCCC(=O)CCCCCCCCCCCCCCC
inactive: [1] 21.1% | [2] -15.9% | [3] 6.35% | [4] -3.8% | [5] -0.95% | [6] 28.9%

CSc1nc(NC2OC(COC(C)=O)C(OC(C)=O)C(OC(C)=O)C2OC(C)=O)c2c(n1)OCC2=O (configuration not stated)
inactive: [1] 2.65% | [2] -13.7% | [3] -38% | [4] 28.2% | [5] 30.9% | [6] 18.1%

O=C(CCC(=O)OCCCl)OCCCl
inactive: [1] -3.4% | [2] -18.9% | [3] -5.6% | [4] -7.75% | [5] 9.05% | [6] -7.45%

O=[N+]([O-])C1=C(c2ccccc2)SC(Br)=C(c2ccccc2)S1
inactive: [1] -1.2% | [2] 9.7% | [3] 3.2% | [4] -0.6% | [5] 3.35% | [6] 7.65%

COC(=O)C(=O)C(C(=O)C(=O)Nc1cc(C)ccc1C)c1nc2ccccc2[nH]c1=O (configuration not stated)
inactive: [1] 13% | [2] -11.9% | [3] 14.4% | [4] 21.1% | [5] -13.7% | [6] 9.4%

O=C(Cc1n[nH]c(=S)nc1CC(=O)c1ccccc1)c1ccccc1
inactive: [1] -2.05% | [2] 0.85% | [3] 5.2% | [4] -17.5% | [5] -27.9% | [6] 7.4%

Cc1cc(-c2ccc(N=Nc3c(C)nn(-c4ccc(S(=O)(=O)O)cc4)c3O)c(C)c2)ccc1N=Nc1ccc(O)c(C(=O)O)c1
inactive: [1] 26% | [2] 12.4% | [3] 26.2% | [4] 20.9% | [5] 18.6% | [6] 21%

O=C1C=C(NCCCCC2CCCCC2)c2ccccc2C1=O
inactive: [1] 11.8% | [2] -3.25% | [3] 0.15% | [4] 11.2% | [5] -9.3% | [6] -4.6%

O=[N+]([O-])c1cc(/C=N/NS(=O)(=O)c2ccc(F)cc2)c(O)c([N+](=O)[O-])c1
inactive: [1] 10.2% | [2] -11.2% | [3] -14.6% | [4] 3.65% | [5] 0.35% | [6] 9%

O=c1[nH]c(=O)c2[nH]c(=O)[nH]c2[nH]1
inactive: [1] 8.35% | [2] -7.15% | [3] -13.5% | [4] 27.9% | [5] 7.25% | [6] -17.9%

CSc1nc2c(nnn2C2OCC(O)C(O)C2O)c(=O)[nH]1 (configuration not stated)
inactive: [1] -10.7% | [2] -0.5% | [3] -11.9% | [4] -4.3% | [5] -6.1% | [6] 6.4%

O=C(O)c1cc(=O)[nH]c(=O)[nH]1
inactive: [1] -17.6% | [2] 0.05% | [3] -14.9% | [4] 7.05% | [5] -6.5% | [6] -21.2%

CCc1nc(N)nc(N)c1-c1ccc(Cl)c(N=CN(C)C)c1
inactive: [1] 31.8% | [2] 23.1% | [3] 26.9% | [4] 29.8% | [5] 16.6% | [6] 51.5%

O=C(c1ccc(Cl)cc1)C(C(c1ccccc1[N+](=O)[O-])N1CCCCC1)N1CCCCC1 (configuration not stated)
inactive: [1] -15.1% | [2] -0.3% | [3] -10.4% | [4] -30.8% | [5] -23.6% | [6] 2.15%

C[N+](C)(C)CCOC(=O)C(c1ccccc1)C1(O)CCCC1 (configuration not stated)
inactive: [1] 33.6% | [2] -16.1% | [3] 12.7% | [4] -24.4% | [5] -1.7% | [6] 22.3%

O=S(=O)(O)CC(O)CSSCC(O)CS(=O)(=O)O (configuration not stated)
inactive: [1] 33.2% | [2] -3.55% | [3] 8.25% | [4] -4.05% | [5] 1.4% | [6] -9.1%

COc1ccc([N+](=O)[O-])cc1NC(=O)Nc1ccc(F)c([N+](=O)[O-])c1
inactive: [1] 8.6% | [2] 3.4% | [3] -6.3% | [4] 0.2% | [5] -3.8% | [6] 6.3%

O=C(C[n+]1cc(Br)cc(Br)c1)c1ccc2ccccc2c1
inactive: [1] 27.2% | [2] 3.45% | [3] 7.7% | [4] 11.8% | [5] 20.2% | [6] 43.6%

Cc1cc(Cl)ccc1NC(=O)C1C(=O)N(c2ccc(Cl)cc2C)C(=O)/C1=N\NC(N)=S (configuration not stated)
inactive: [1] -16.6% | [2] -6.6% | [3] -22.5% | [4] -0.25% | [5] -2.5% | [6] -27.1%

CC(C)C(NC(=O)c1ccccc1C(=O)O)c1ccccc1 (configuration not stated)
inactive: [1] 6.3% | [2] -7.35% | [3] 7.1% | [4] 4.45% | [5] 29.6% | [6] -3.7%

FC1(F)C(F)(F)C(F)(F)C2(F)C(F)(F)C(F)(F)C(F)(F)C(F)(F)C2(F)C1(F)F (configuration not stated)
inactive: [1] -25.2% | [2] -21.2% | [3] -17.7% | [4] 7.25% | [5] -0.8% | [6] -8.5%

CC1CCCN(C(=O)Nc2ccccc2)C1 (configuration not stated)
inactive: [1] 14.4% | [2] -0.8% | [3] -10.2% | [4] 10.4% | [5] 4.65% | [6] 1.15%

CCCCCCCCCCN(CCCCCCCCCC)C(C)C(O)c1ccc2cc(Br)c3ccccc3c2c1 (configuration not stated)
inactive: [1] -12.4% | [2] -13.2% | [3] -15.8% | [4] -16.9% | [5] -12.5% | [6] -14.3%
